NADH coupling: inhibitors of PK/LDH coupling enzymes, profiling panel, artefact control, biochemical, MLSMR library; coupled PK/LDH NADH assays, four targets; IC50, µM (series often up to 10 µM), without a hit: top-dose inhibition; actives 0.02% (n = 65,000);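 active = single-dose screening hits from any of four coupled enzyme assays that gave an IC50 when retested across doses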;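 also: the DPM-DC format reads NADH fluorescence rather than 340 nm absorbance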
Spn PMK inh: S. pneumoniae PMK inhibitors, primary screen, biochemical, mevalonate pathway, pilot trial included. actives 0.49% (n = 65,000). inhibition, % at 10 µM. phosphomevalonate kinase (Streptococcus pneumoniae D39). purified PMK, PK/LDH-coupled NADH absorbance 340 nm;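 active = top-ranked compounds by inhibition in the single 10 µM screen, taking a fixed number of the strongest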;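 also: 0% = full reaction with DMSO carrier and 100% = background rate without enzyme reaction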
A340 absorber: compound light absorbance at 340 nm, profiling panel, artefact control, biochemical, MLSMR library, data from PS, PMK, MK assays | compound absorbance at 340 nm, fold over control | fold change at 10 µM | 65,000 tested, under 10 active | AID 708, 2007;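 active = at 10 µM dose, initial 340 nm absorbance at least 2 fold that of control wells; inactive = change under 2 fold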;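 also: initial absorbance extrapolated from kinetic A340 decline of NADH oxidation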
MK inhibit: S. pneumoniae MK inhibitors, primary screen, biochemical, PK/LDH-coupled NADH absorbance; purified MK, PK/LDH-coupled NADH absorbance 340 nm; inhibition, % at 10 µM; actives 0.48% (n = 65,000);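 active = ranked among the strongest by inhibition in the single 10 µM screen, a fixed top-ranked set picked for dose follow-up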
Fluor 339 460: intrinsic fluorescence of library compounds, ex339/em460 – biochemical, MLSMR library, data from DPM-DC assay, artefact control, profiling panel; compound autofluorescence, ex339/em460 nm, NADH buffer; stronger effect = higher value; 1 = no-compound wells, NADH background; fluorescence fold increase at 10 µM; actives 5.5% (n = 65,000);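 active = at 10 µM, mean starting fluorescence two-fold or more over control wells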;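 also: signal is the first read of a kinetic run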
Spn DPM-DC inh: S. pneumoniae DPM-DC inhibitors, primary screen, biochemical, PK/LDH-coupled NADH fluorescence; diphosphomevalonate decarboxylase (Streptococcus pneumoniae D39); actives 0.49% (n = 65,000); purified DPM-DC; calls only at 10 µM;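 active = the 320 compounds with the highest percent inhibition in the single-dose primary screen, excluding strongly autofluorescent ones, cut at about 32% in these data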;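 also: kinetic rate of NADH fluorescence loss reporting ADP formed by the decarboxylase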
Active calls of the source: *; i = inactive; . = no result given; + = active, no number. Only some compounds are listed: those with a hit (about 6.3% of all), similar ones and a draw of the others.

SMILES	NADH coupling	Spn PMK inh	A340 absorber	MK inhibit	Fluor 339 460	Spn DPM-DC inh
CCOC(=O)c1sc(NC(=O)C2CC2)cc1C	3.0%	0.0	1.05	4.0	1.03	i
COC(=O)c1cc2c(=O)n3cccc(C)c3nc2n(Cc2cccnc2)c1=N	3.0%	0.0	1.02	5.0	2.27*	.
COc1cc(-c2nc3cnccn3c2Nc2ccc3c(c2)OCCO3)ccc1O	8.0%	0.0	1.1	7.0	1.47	i
CCn1c(=N)c(C(N)=O)cc2c(=O)n3cccc(C)c3nc21	5.0%	0.0	1.06	9.0	1.95	.
Cc1ccsc1C1NC(=O)c2ccccc2N1 (stereo not given)	1.0%	0.0	1.07	1.0	1.94	.
COc1ccccc1CC(=O)Nc1ccc(-c2nnc(-c3ccco3)o2)cc1	5.0%	1.0	1.08	9.0	2.27*	.
Clc1ccccc1OCCCCN1CCCC1	16.0%	7.0	1.04	40.0*	1.11	i
Cc1nc2c(-c3ccccc3)c(C)nn2c(C)c1CCC(=O)NCc1ccco1	4.0%	8.0	0.99	8.0	1.03	i
CCOc1ccc(N(CC(=O)Nc2ccc(F)c(F)c2)S(=O)(=O)c2c(C)noc2C)cc1	6.0%	12.0	0.99	7.0	0.99	+
Cc1c(-c2ccccc2)oc2nc3c(c(=O)n(C)c(=O)n3C)n12	9.0%	14.0	1.01	12.0	1.19	i
Cn1c(SCC(=O)NCCN2C(=O)CSC2=O)nc2ccccc2c1=O	7.0%	17.0	1	0.0	0.93	i
CCCc1cc(=O)oc2c(CN3CCCC3)c(O)ccc12	3.0%	0.0	1.14	6.0	2.3*	.
Nc1c(C(=O)NC2CCCCC2)c2nc3ccccc3nc2n1/N=C/c1ccco1	11.0%	13.0	1.05	9.0	3.68*	.
CCCn1nc(-c2ccccc2)c2nc3ccccc3nc21	4.0%	8.0	1.05	3.0	2.39*	i
O=C(c1csc2c1CCCC2)n1cccn1	9.0%	0.0	1.04	10.0	1.06	i
CCC(=O)Nc1c(-c2ccc(OC)cc2)c(=O)c2ccccc2n1C	7.0%	8.0	1.12	6.0	3.79*	.
O=C1OCCC1Sc1ncnc2sccc12 (stereo not given)	3.0%	9.0	0.99	4.0	0.99	i
Cc1cc(N2CCN(C(=O)c3ccco3)CC2)n2nc(C)c(-c3ccccc3)c2n1	7.0%	11.0	1.06	11.0	1.36	i
O=C(CSc1n[nH]c(-c2ccco2)n1)N1c2ccccc2Sc2ccccc21	9.0%	9.0	1.02	9.0	1.13	i
O=c1[nH]c2cc3c(cc2cc1CN(CC1CCCO1)S(=O)(=O)c1ccc(Cl)cc1)OCCO3 (stereo not given)	7.0%	8.0	1.09	9.0	2.63*	i
COc1cc(OC)c(OC)cc1CN1CCN(c2ccccc2OC)CC1	14.0%	0.0	1.11	43.0*	1.13	i
COc1ccc(C(=O)C(OC(=O)CNC(=O)c2ccco2)c2ccccc2)cc1 (stereo not given)	11.0%	7.0	1.03	8.0	1.02	i
CCOc1ccccc1Oc1c(C)oc2c(CN3CCN(CCO)CC3)c(O)ccc2c1=O	7.0%	9.0	1.11	5.0	3.91*	.
O=C(C(c1ccccc1)c1ccccc1)N1CCN(Cc2ccncc2)CC1	13.0%	4.0	1.03	34.0	1.1	i
CCOC(=O)CN1CC23C=CC(O2)C(C(=O)NCc2ccccc2OC)C3C1=O (stereo not given)	7.0%	19.0	1.06	3.0	1.08	i
COc1ccc(CN(C)CCc2ccccn2)cc1OC	9.0%	18.0	1	8.0	1.03	i
CC1=C(C(=O)OCCOC(C)C)C(c2cccnc2)C2=C(CCCC2=O)N1 (stereo not given)	2.0%	1.0	1.08	2.0	2.21*	.
